Drawing on PubChem BioAssay (NCATS), this text covers outcome and activity change, negative = inhibition for 40 molecules.

Active and inactive are the calls of the source. The call rests on the fitted dose curve; in most records, active means well fitted inhibition curve with a large enough effect; inconclusive means small, poorly fitted or top-dose-only effect; inactive means flat fitted curve, though single readings scatter.

The target of the experiment is Luciferin 4-monooxygenase (Photinus pyralis) (UniProt P08659). As to the kind of experiment: Primary firefly luciferase (FLuc) qHTS assay for identification of artifact compounds. (AID 1845220). Further: nearly all actives have a fitted effect of over 60% in size. As to conditions: purified firefly luciferase, luminescence, 5 min; series mostly up to 54.1 µM. The source says:
PI: Alexander Tropsha Ph.D.
UNC Eshelman School of Pharmacy
University of North Carolina, Chapel Hill, North Carolina
Hits from high-throughput screening (HTS) of chemical libraries are often false positives due to their interference with the assay detection technology. In response to this problem, we generated the largest publicly available library of chemical liabilities and developed a free webtool to predict HTS artifacts, both of which are described herein. More specifically, we generated, curated, and integrated HTS datasets for thiol reactivity, redox activity, and luciferase (firefly and nano) activity. Using these curated datasets, we developed and validated several Quantitative Structure-Interference Relationship (QSIR) models to predict nuisance behavior. […] These models were employed for virtual profiling of the National Center for Advancing Translational Science's (NCATS) in-house library, and 256 compounds for each assay were selected for the experimental validation of nuisance behavior. The BA for these external predictions ranged from 58 to 78% for compounds within the applicability domains of the models. […] The models developed in this study, along with aggregation models previously developed by our group (SCAM Detective) were implemented in "Liability Predictor," an online tool which may be used as part of chemical library design or for triaging HTS hits. Both the models and the curated datasets are publicly available at https://liability.mml.unc.edu/.
SEQUENCE No. (e.g., 1, 2, 3, etc.); […] (e.g., Cells, Incubation, Reagent, etc.); VALUE; DESCRIPTION.
1; Reagent; 3 uL; Luciferase substrate mixture.
2; Compounds and control; 16 nL; Kalypsis pin tool (Wako USA) equipped with a 1536-well pin head.
4; Reagent; 1 uL; Luciferase enzyme.
6; Detection; Luminescence, ViewLux microplate reader.
NOTES (numbers refer to Sequence numbers above)
1. 3 uL of luciferase substrate mixture containing D-luciferin and ATP (final concentrations of 10 uM and 10 uM, respectively) in assay buffer (10 mM Mg-acetate, 0.01% Tween-20, 0.05% bovine serum albumin, 50 mM Tris acetate, pH 7.6) was dispensed into all wells of a 1536-well assay plate (solid-bottom white plate; Greiner Bio One, Monroe, NC).
2. A Wako Pin-tool (Wako Automation, Richmond, VA) was used to transfer 16 nL of compounds (consisting of 7-plates in qHTS format, final concentration range 18.3 nM to 114 uM) or control PTC124 (final concentration range 1.22 nM to 40 uM).
3. 15 min. incubation at room temperature protected from light.
4. 1 uL of luciferase enzyme (final concentration 10 nM, Photinus pyralis luciferase) or buffer was dispensed for a final assay volume of 4 uL.
5. Plates were centrifuged (121xg, 15 seconds) and incubated for 5 minutes.
6. Samples were read for luminescence on a ViewLux CCD imager (PerkinElmer). Data were normalized to no-enzyme (0% activity) and no-inhibitor (DMSO; 100%) controls and the resulting percent inhibition data were fitted to a 4-parameter Hill equation using NCATS in-house software.
In general terms: Quantitative high-throughput screening tests each substance at several concentrations.
Consider `CCCCn1cc(C(=O)c2cccc3ccccc23)c2ccccc21`, for which the outcome was inactive.

With `N#Cc1cn([C@@H]2O[C@H](CO)[C@H](O)[C@@H]2O)c2ncnc(N)c12`, the result was inactive.

On to `COc1ccsc1CNCC[C@@]1(c2ccccn2)CCOC2(CCCC2)C1`, for which the molecule was classed as inactive.

As for `CC(=O)OC[C@]12C[C@H](OC(C)=O)C(C)=C[C@H]1O[C@@H]1[C@H](O)[C@@H](O)[C@@]2(C)[C@]12CO2`, the molecule was classed as inactive.

`CC(C)C(=O)O[C@H]1[C@@H]2[C@H](C)C(=O)O[C@@H]2C[C@@H](C)[C@@H]2C=CC(=O)[C@]21C`: the outcome was inactive.

Take `COC1(C[S@@](=O)c2ccccc2)CCN(CCc2c[nH]c3ccc(F)cc23)CC1`: the outcome was inactive.

`Cc1sc2c(c1C)C(c1ccc(Cl)cc1)=NC(CC(=O)OC(C)(C)C)c1nnc(C)n1-2` (stereo not given): the result was inactive.

As to `C#CC1(O)CCC2C3CCC4=CC(=O)CCC4=C3C=CC21C` (stereo not given), the outcome was inactive.

For the molecule `C[N@@+]1(CC2CC2)CC[C@]23c4c5ccc(O)c4O[C@H]2C(=O)CC[C@@]3(O)[C@H]1C5`, the call was inactive.

Regarding `CN1CCc2cc3c(cc2C1C1OC(=O)c2c1ccc1c2OCO1)OCO3` (stereo not given), the molecule was called inactive.

With `CCCCCn1cc(C(=O)c2cccc3ccccc23)c2ccccc21`, the molecule was classed as inactive.

As for `CC(=O)O[C@H]1CC[C@@]2(CI)C(=CC[C@@H]3[C@@H]2CC[C@]2(C)C(=O)CC[C@@H]32)C1`, the molecule was called inactive.

As to `CN1C(=O)N(c2ccc(C#N)c(C(F)(F)F)c2)C(=O)[C@@]1(CO)c1ccccc1`, the molecule was called inactive.

On to `CO[C@@H]1[C@H](O)[C@@H](O[C@@H]2C[C@H]3CC[C@@H]4C(CC[C@]5(C)[C@@H](C6=CC(=O)OC6)CC[C@]45O)[C@@]3(C)[C@H](O)C2)O[C@H](C)[C@@H]1O` (stereo not given in full), for which the outcome was inactive.

`C[C@@H]1CCC/C=C/[C@H]2C[C@@H](O)C[C@@H]2[C@@H](O)/C=C/C(=O)O1`: the result was inactive.

Turning to `CC(O)(c1ccccc1)C(Cc1ccc(Cl)cc1)n1cncn1` (stereo not given), the molecule was called inactive.

Turning to `Oc1ccc2c3c1O[C@H]1c4[nH]c5c(N=C=S)cccc5c4C[C@@]4(O)[C@@H](C2)N(CC2CC2)CC[C@]314`, the molecule was called inactive.

As for `COC1CC(O[C@H]2CC[C@@]3(C)C(CCC4C3CC[C@]3(C)[C@@H](C5=CC(=O)OC5)CC[C@]43O)C2)OC(C)C1O` (stereo not given in full), the outcome was inactive.

As to `C/C=C(\C)C(=O)OC1CC2C(CC=C3CC(OC4CC(OC)C(OC5CC(OC)C(OC6CC(OC)C(OC7CC(OC)C(O)C(C)O7)C(C)O6)C(C)O5)C(C)O4)CCC32C)C2(O)CCC(C(C)=O)C12C` (stereo not given), the activity change, negative = inhibition was 3.09% [at 11.6 µM] (inactive).

Take `COc1ccc(CC2C(=O)NC(C)C(=O)N(C)C3Cc4ccc(cc4)Oc4cc(ccc4OC4OC(CO)C(O)C(O)C4O)CC(C(=O)NC(C)C(=O)NC(CCC(=O)O)C(=O)N2C)N(C)C3=O)cc1` (stereo not given): the activity change, negative = inhibition was -19.1% [at 11.6 µM] (inactive).

For the molecule `CC1=CC2/C=C(\C)CCC(O)C(O)/C=C/C(=O)OC23C(=O)NC(CC(C)C)C3C1C` (stereo not given), the molecule was classed as inactive.

Consider `FC(F)(F)c1ccc(N2CCNCC2)nc1Cl`, for which the call was inactive.

Consider `CCCN(CCC)[C@@H]1CCc2ccc3[nH]c(C#N)cc3c2C1`, for which the call was inactive.

As to `CO[C@H]1[C@@H](O)[C@@H](C)O[C@@H](O[C@@H]2C=C3C(OC(C)=O)CC4(O)C(CC[C@]5(C)[C@@H](C6=CC(=O)OC6)CC[C@]45O)[C@@]3(C)CC2)[C@@H]1O` (stereo not given in full), the outcome is “inactive [at 25.7 µM]”.

As for `CN1CCC2=C(C1)c1ccccc1Cc1ccccc12`, the result was inactive.

Regarding `CCOP(=O)(OCC)Oc1ccc2c(C)cc(=O)oc2c1`, the call was inactive.

Turning to `C=C(C)[C@@]12O[C@@H]1[C@@]1(C)C(=C[C@H]2O)CC[C@@H](O)[C@@H]1C`, the molecule was classed as inactive.

Consider `CO[C@@H]1C[C@H](O[C@H]2CC[C@@]3(C)C(CCC4C3CC[C@]3(C)[C@@H](C5=CC(=O)OC5)[C@@H](OC(C)=O)CC43O)C2)O[C@H](C)[C@@H]1O[C@H]1O[C@H](CO[C@@H]2O[C@H](CO)[C@@H](O)[C@H](O)[C@H]2O)[C@@H](O)[C@H](O)[C@H]1O` (stereo not given in full), for which the activity change, negative = inhibition was -3.37% [at 11.6 µM] (inactive).

Take `COc1cc2c(c(OC)c1OC)-c1ccc(SC)c(=O)cc1[C@@H](NC(C)=O)CC2`: the result was inactive.

Consider `O=C1Nc2ccc3ncsc3c2/C1=C/c1cnc[nH]1`, for which the molecule was called inactive.

On to `CCCCCCC1C(=O)O[C@H](C)[C@H](NC(=O)c2cccc(NC=O)c2O)C(=O)O[C@@H](C)[C@@H]1OC(=O)CC(C)C` (stereo not given in full), for which the molecule was called inactive.

For `CC1=CC(=O)[C@@H](O)[C@]2(C)C3[C@@H](O)[C@@H]4OC(=O)[C@@H]([C@H]4C)[C@]3(C)C(=O)[C@H](O)[C@@H]12` (stereo not given in full), the molecule was classed as inactive.

For `C[C@]12CC[C@@H](O)C[C@@H]1CC[C@@H]1[C@@H]2CC[C@]2(C)C(=O)[C@@H](Br)C[C@@H]12`, the result was inactive.

Take `CC(=O)C1CCC2C3CCC4C[C@@H](O)CCC4(C)C3CCC12C` (stereo not given in full): the molecule was called inactive.

For the molecule `C[C@H](Nc1ncnc2nc[nH]c12)c1nc2ccc(F)cc2c(=O)n1-c1ccccc1`, the result was inactive.

Turning to `CC(=O)NCCCOc1ccc(C(=O)N2CCC(N3C(=O)CCc4ccccc43)CC2)cc1`, the call was inactive.

`CCC1NC(=O)C2C(Cl)C(Cl)CN2C(=O)C(CC)NC(=O)CC(c2ccccc2)NC(=O)C(CO)NC1=O` (stereo not given): the call was inactive.

Turning to `Cc1ccc(-n2nccn2)c(C(=O)N2CCN(c3nc4cc(Cl)ccc4o3)CCC2C)c1` (stereo not given), the result was inactive.

On to `CC/C=C/C=C/C1(C)OC(OC)=C(C(=O)C2C(C)C(=O)c3cc(OC)c(O)c(O)c3C2(C)O)C1=O` (stereo not given), for which the outcome was “inactive [at 25.7 µM]”.

`CN(C(=O)CN1C(=O)COc2cc(Cl)c(Cl)cc21)[C@@H](CN1CCCC1)c1ccc(-c2cccc(C(N)=O)c2)cc1`: the result was inactive.
